Measurements taken from PubChem BioAssay (NCATS).
Results filed as inconclusive are left out. Calls of active or inactive are those of the source. Unless noted, the call rests on the fitted dose curve; in most records, active means well fitted curve in the direction sought with a large enough effect; inconclusive means small, poorly fitted or top-dose-only effect, or another doubt; inactive means no such curve, though single readings can be large; an effect the other way counts as inactive or inconclusive.

Experiments:
[1] = test system: HIV-1 nucleocapsid protein NCp7 (binding to TG oligonucleotide); experiment: HIV Nucleocapsid (AID 346; call rule not given here;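 further: potency means the concentration at half of the fitted maximal effect; potency is for inhibitors that block NC binding and lower polarization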); conditions: HIV-1 NC / fluorescein-TGTGTGTG probe, fluorescence polarization
Summary of the method: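 Fluorescence polarization readout: labelled TG4xF oligo (10 nM) with 100 nM nucleocapsid protein, high-salt (250mM NaCl) Hepes pH 7.5 buffer containing zinc and fresh reducing agents. Compounds added by pin tool; incubation 1 hr, room temperature.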

[2] = target: Lysosomal acid glucosylceramidase (Homo sapiens) (UniProt P04062); experiment: Glucocerebrosidase-p2 (AID 348; in the data active means potency below about 10 µM; further: potency means the concentration at half of the fitted maximal effect); conditions: purified GBA, blue fluorogenic substrate, 40 min
Lysosomal acid glucosylceramidase (Homo sapiens), sequence (P04062 whole entry, looked up): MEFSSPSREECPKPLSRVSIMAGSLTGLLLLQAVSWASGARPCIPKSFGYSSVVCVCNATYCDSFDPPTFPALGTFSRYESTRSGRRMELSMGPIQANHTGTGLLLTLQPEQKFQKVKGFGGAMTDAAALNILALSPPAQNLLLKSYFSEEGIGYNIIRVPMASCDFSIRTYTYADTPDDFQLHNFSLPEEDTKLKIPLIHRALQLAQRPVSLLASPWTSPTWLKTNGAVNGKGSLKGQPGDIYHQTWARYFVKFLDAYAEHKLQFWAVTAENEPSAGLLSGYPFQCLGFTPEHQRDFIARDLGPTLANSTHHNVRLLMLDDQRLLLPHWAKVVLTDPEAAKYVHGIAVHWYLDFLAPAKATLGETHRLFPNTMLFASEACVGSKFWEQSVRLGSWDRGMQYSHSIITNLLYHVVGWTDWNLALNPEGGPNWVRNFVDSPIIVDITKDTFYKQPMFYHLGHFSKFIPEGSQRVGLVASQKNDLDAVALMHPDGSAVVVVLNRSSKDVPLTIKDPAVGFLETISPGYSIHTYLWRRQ
Summary of the method: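 Normal human glucocerebrosidase (0.2 nM) with blue fluorogenic substrate (80 uM final) in citrate/phosphate pH 5.9 with 10mM sodium taurocholate, 0.01% tween-20; 40 min RT, NaOH/glycine stop; fluorescence Ex 365/Em 440; AC50 from a titration from 0.6 nM upwards.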

[3] = AP1 Signaling Pathway (AID 357; active means well fitted curve in either direction with a large enough effect, not every such curve was filed as active;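 further: ME-180 reporter cells stimulated with EGF at its EC50 level; on the % scale 0 is the no-effect control and ±100 the full control effect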)
Summary of the method: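 Cells are seeded overnight, exposed to compound titrations and an EC50 level of EGF for 5 hours at 37 °C, then loaded with CCF4 dye for 2.5 hours. Beta-lactamase activity under the AP-1 element is read as a blue/green ratio.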

[4] = target: Cytochrome P450 1A2 (Homo sapiens) (UniProt P05177); experiment: p450-cyp1a2 (AID 410; calls by dose curve; further: potency means the concentration at half of the fitted maximal effect;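 on activity change, negative = inhibition: -100% = full effect of reference inhibitor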)
Cytochrome P450 1A2 (Homo sapiens), sequence (P05177 whole entry, looked up): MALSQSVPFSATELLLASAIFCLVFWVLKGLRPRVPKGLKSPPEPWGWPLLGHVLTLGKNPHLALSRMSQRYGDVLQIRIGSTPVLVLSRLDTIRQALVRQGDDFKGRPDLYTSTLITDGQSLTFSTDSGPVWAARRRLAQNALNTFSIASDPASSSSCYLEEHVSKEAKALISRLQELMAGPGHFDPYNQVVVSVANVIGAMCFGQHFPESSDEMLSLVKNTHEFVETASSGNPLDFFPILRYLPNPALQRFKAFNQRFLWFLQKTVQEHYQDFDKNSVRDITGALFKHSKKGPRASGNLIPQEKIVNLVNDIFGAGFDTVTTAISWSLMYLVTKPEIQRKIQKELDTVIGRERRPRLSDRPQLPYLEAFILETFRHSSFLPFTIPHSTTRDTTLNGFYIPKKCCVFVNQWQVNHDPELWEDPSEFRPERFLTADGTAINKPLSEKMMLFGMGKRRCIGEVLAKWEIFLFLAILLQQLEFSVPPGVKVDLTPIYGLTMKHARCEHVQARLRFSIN
Summary of the method: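 20nM CYP1A2, 100uM Luciferin-ME (=Km), 100mM KPO4; cpd 10 min RT; +NADPH regen, 60 min RT; stop/detect 20 min; luminescence. Normalized to furafylline 57 uM = full inhibition.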

[5] = NFAT Signaling Pathway (AID 444; active means well fitted curve in either direction with a large enough effect, not every such curve was filed as active;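 further: carbachol stimulus at about its EC50 of 1 µM final; on the % scale 0 is the no-effect control and ±100 the full control effect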); conditions: Jurkat NFAT-bla M1, carbachol, beta-lactamase ratio, 5 h; at 7.69 µM (top of the series)
Summary of the method: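 Jurkat cells with NFAT-driven β-lactamase reporter and co-expressed M1 receptor, stimulated with carbachol (final 1 uM, ~EC50), compound titration, 5 h at 37 °C. CCF4 loaded 1 h at RT; 460/530 nm ratio gave %activity and AC50.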

[6] = Stat Signaling Pathway (AID 446; active means well fitted curve in either direction with a large enough effect, not every such curve was filed as active;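 further: ME-180 cervical cancer cells given 40 pM IL-6 alongside compound; SIE-controlled beta-lactamase reporter measured as 460/530 nm FRET emission ratio; on the % scale 0 is the no-effect control and ±100 the full control effect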)
Summary of the method: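 Compound effects on IL-6-induced STAT reporter activity were measured in ME-180 cells. After overnight culture, cells were co-treated with 40 pM IL-6 for 5 hrs before beta-lactamase substrate loading at room temperature.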

[7] = target: Glucocorticoid receptor (Homo sapiens) (UniProt P04150); experiment: GR-EFC Redistribution (AID 451; calls by dose curve; further: potency means the concentration at half of the fitted maximal effect); conditions: CHO-K1 GR-EFC translocation, beta-gal luminescence, 2 h
Glucocorticoid receptor (Homo sapiens), sequence (P04150 whole entry, looked up, the tested form may be a part): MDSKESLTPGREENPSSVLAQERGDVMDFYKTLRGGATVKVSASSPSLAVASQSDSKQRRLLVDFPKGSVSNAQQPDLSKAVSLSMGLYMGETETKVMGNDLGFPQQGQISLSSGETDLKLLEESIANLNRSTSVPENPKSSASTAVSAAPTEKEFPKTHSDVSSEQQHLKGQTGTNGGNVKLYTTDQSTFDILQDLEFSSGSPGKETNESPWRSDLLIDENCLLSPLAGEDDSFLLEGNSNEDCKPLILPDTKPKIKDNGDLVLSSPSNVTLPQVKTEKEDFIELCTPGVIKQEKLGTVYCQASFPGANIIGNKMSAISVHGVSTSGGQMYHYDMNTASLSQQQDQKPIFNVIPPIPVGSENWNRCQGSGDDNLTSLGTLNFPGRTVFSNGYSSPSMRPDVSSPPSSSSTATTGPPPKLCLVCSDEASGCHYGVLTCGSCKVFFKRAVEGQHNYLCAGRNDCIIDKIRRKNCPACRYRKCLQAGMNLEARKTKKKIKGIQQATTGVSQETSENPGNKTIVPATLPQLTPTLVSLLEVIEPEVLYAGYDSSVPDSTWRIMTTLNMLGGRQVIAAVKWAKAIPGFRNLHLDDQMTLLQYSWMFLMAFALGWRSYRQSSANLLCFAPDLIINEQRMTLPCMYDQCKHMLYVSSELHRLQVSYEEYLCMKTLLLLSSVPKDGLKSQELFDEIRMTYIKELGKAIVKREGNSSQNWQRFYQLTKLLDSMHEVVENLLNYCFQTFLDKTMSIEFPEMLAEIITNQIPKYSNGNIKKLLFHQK
Summary of the method: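 CHO-K1 cells expressing nuclear EA and GR-ED fragments of b-gal; compounds titrated up to 46 uM final, 2 h at 37 C. GR nuclear translocation read as complemented b-gal luminescence after 1 h RT detection.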

[8] = target: Mitogen-activated protein kinase 10 (Mus musculus) (UniProt Q61831); experiment: JNK3 AlphaScreen Assay (AID 530; active means well fitted curve in either direction with a large enough effect, not every such curve was filed as active;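 further: kinase came from lysate of stimulated human HepG2 cells; signal reports phosphorylation of biotinylated GST-cJun 1-79 at Ser73 with 10 µM ATP; on the % scale 0 is the no-effect control and ±100 the full control effect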)
Summary of the method: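 HepG2 lysate (IL-1b/TNFa pre-activated) + biotin-GST-cJun 1-79 + anti-pSer73 cJun; cpd titration, 15 min RT; ATP 10 uM start; Tris pH 7.6, MgCl2, DTT, vanadate; beads in EDTA buffer; AlphaScreen.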

[9] = target: 3',5'-cyclic-AMP phosphodiesterase 4B (Homo sapiens) (UniProt Q07343); experiment: qHTS Assay for Inhibitors of PDE-IV (AID 607; active means well fitted activation curve with a large enough effect in the main read-out, with a control signal flat, not every such curve was filed as active; further: % of control where 0% means no effect)
3',5'-cyclic-AMP phosphodiesterase 4B (Homo sapiens), sequence (Q07343 whole entry, looked up): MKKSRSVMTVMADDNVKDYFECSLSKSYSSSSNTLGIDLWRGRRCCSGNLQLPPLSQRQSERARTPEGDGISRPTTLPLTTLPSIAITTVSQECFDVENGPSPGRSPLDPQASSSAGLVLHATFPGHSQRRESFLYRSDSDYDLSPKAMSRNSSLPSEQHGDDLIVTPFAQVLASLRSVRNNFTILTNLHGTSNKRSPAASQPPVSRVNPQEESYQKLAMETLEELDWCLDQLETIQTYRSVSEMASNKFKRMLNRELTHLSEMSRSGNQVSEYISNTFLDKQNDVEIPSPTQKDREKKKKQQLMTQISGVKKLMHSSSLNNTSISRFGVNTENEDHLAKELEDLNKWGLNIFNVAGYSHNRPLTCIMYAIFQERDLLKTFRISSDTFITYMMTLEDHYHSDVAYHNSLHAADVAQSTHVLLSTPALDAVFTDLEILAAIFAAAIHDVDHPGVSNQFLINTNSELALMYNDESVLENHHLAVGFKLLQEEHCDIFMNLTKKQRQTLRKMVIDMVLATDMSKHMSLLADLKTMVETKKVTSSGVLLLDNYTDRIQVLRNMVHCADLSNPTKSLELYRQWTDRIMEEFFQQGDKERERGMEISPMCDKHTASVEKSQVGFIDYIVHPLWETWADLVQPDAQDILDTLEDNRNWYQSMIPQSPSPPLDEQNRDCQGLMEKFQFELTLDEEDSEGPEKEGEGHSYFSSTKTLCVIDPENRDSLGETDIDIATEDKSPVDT
Summary of the method: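 ACTOne HEK293 cells carry a modified cAMP-gated CNG channel and express endogenous PDE4; plated 1000 cells/well, compounds up to 22.9 uM final. Membrane-potential dye fluorescence (ex 535/em 590) was read; parental cells received 10 uM forskolin + 100 uM RO 20-1724.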

[10] = target: Cytochrome P450 3A4 (Homo sapiens) (UniProt P08684); experiment: qHTS Assay for Activators of Cytochrome P450 3A4 (AID 885); further: nearly all actives have a fitted effect of over 65% in size; further: potency means the concentration at half of the fitted maximal effect
Cytochrome P450 3A4 (Homo sapiens), sequence (P08684 whole entry, looked up): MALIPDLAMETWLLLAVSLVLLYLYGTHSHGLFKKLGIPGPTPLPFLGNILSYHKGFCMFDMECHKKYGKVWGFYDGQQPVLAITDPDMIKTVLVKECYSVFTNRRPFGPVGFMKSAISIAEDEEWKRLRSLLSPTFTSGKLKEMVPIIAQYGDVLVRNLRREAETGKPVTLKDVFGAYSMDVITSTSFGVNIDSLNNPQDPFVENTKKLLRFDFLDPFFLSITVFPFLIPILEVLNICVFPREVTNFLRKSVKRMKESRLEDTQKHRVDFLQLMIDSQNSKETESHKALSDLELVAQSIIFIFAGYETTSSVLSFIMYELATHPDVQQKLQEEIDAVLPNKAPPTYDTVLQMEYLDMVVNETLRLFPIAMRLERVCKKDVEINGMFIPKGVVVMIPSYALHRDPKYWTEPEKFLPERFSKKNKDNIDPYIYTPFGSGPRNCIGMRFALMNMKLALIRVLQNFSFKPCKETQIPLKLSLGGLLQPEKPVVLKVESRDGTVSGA
Summary of the method: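 CYP3A4 activity: Luciferin-PPXE O-dealkylation, 25uM substrate, 200mM KPO4, RT throughout. Read-out is luciferase luminescence; higher values reflect activation.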

[11] = target: Cytochrome P450 2D6 (Homo sapiens) (UniProt P10635); experiment: qHTS Assay for Inhibitors and Substrates of Cytochrome P450 2D6 (AID 891); further: potency means the concentration at half of the fitted maximal effect; nearly all actives have a fitted effect of over 60% in size
Cytochrome P450 2D6 (Homo sapiens), sequence (P10635 whole entry, looked up): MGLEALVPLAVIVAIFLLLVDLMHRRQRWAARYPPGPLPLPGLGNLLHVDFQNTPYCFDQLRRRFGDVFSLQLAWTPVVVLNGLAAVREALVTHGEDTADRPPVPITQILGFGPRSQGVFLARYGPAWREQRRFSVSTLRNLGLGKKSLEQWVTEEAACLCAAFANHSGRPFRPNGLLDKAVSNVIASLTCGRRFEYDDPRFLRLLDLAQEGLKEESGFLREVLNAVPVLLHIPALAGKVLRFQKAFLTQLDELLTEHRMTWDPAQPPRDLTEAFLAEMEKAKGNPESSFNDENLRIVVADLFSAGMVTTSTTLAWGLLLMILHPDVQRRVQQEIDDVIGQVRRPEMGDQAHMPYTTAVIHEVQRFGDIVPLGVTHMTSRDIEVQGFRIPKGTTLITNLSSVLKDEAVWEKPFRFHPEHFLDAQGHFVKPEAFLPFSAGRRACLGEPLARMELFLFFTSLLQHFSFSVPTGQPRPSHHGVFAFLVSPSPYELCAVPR
Summary of the method: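 Luminescent read-out of luciferin formed by 5 nM human CYP2D6 demethylating 30 uM Luciferin-ME EGE (Km level) over 60 min at room temperature after NADPH regeneration addition. Data normalized to full inhibition by 1.43 uM quinidine.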

[12] = qHTS Assay for Lipid Storage Modulators (AID 1519; calls by dose curve); conditions: Drosophila S3 cells, BODIPY lipid droplet/cell ratio, laser cytometry, cells loaded with oleic acid; for activity change, negative = inhibition: at 57.5 µM (top of the series)
Summary of the method: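 Cells seeded at 5,000 per well were treated with compounds over a concentration series and loaded with oleic acid (400 uM, as added). Lipid droplet fluorescence (488 nm excitation, 500-530 nm channel) was read by laser-scanning cytometry and normalized to 20 uM Triacsin C.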

[13] = Counterscreen qHTS for small molecule stabilizers of the endoplasmic reticulum resident proteome: GLuc-NoTag assay (AID 1508627);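 further: SH-SY5Y cells given compound then 100 nM thapsigargin to empty ER calcium; 0% = thapsigargin alone and -100% = DMSO vehicle control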
Summary of the method: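 Counterscreen line: SH-SY5Y-GLuc-NoTag. Seed, 5 h; compound, 19 h; thapsigargin 100 nM, 4 h; 37C/5% CO2. Readout: secreted GLuc luminescence, coelenterazine 0.07x final, no lysis.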

[14] = Cell Viability qHTS for small molecule stabilizers of the endoplasmic reticulum resident proteome (AID 1508629); conditions: cell viability counter-screen, 100 nM thapsigargin for final 4 h
[15] = Confirmatory qHTS for small molecule stabilizers of the endoplasmic reticulum resident proteome: Secreted ER Calcium Modulated Protein (SERCaMP) assay (AID 1508628); further: potency means the concentration at half of the fitted maximal effect; nearly all actives have a fitted effect of over 40% in size
Summary of the method: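 GLuc-SERCaMP-expressing SH-SY5Y cells, pretreated 16 h with compound, are challenged with thapsigargin to empty ER calcium stores; after 4 h, coelenterazine is added directly to the medium and luminescence is imaged.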

[16] = target: Calcium and integrin-binding protein 1 (Homo sapiens) (UniProt Q99828); experiment: Primary qHTS for Identification of Calcium Integrin Binding Protein 1 (CIB1) Competitor (AID 1508620)
Calcium and integrin-binding protein 1 (Homo sapiens), sequence (Q99828 whole entry, looked up): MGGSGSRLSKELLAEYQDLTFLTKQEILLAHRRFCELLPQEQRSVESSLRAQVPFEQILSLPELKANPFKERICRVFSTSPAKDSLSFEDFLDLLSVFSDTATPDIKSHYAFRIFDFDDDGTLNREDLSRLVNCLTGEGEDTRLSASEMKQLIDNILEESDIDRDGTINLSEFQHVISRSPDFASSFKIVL
Summary of the method: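 Fluorescence polarization competition: GST-tagged CIB1 (1 uM final) preincubated with compound 15 min at room temperature, then FITC-labelled alphaIIb peptide (100 nM final) added. After 15 min at room temperature, polarization read at Ex 480/Em 540.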

[17] = target: Cytochrome P450 3A4 (Homo sapiens) (UniProt P08684); experiment: qHTS Assay for Inhibitors and Substrates of Cytochrome P450 3A4 (AID 884); further: on the % scale 0 is the no-effect control and ±100 the full control effect; nearly all actives have a fitted effect of over 50% in size
Summary of the method: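 Luminescent readout of luciferin produced by CYP3A4 (20 nM) dealkylation of Luciferin-PPXE, 25 uM (its KM). NADPH-driven reaction ran 60 min at RT after 10 min compound preincubation; data scaled to 57 uM ketoconazole as 100% inhibition.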

[18] = Primary qHTS for small molecule stabilizers of the endoplasmic reticulum resident proteome: Secreted ER Calcium Modulated Protein (SERCaMP) assay (AID 1508630); further: on the % scale 0 is the no-effect control and ±100 the full control effect
Summary of the method: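 The SH-SY5Y reporter protocol was run at 3 concentrations up to 38.3 uM (primary) or 11 concentrations (follow-up): 16 h compound, 100 nM thapsigargin for 4 h, then extracellular luciferase luminescence.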

[19] = measured here: cell count channel max response
[20] = measured here: lipid channel max response

Row | SMILES | Potency [1] | Potency [2] | outcome [3] | Potency [4] | activity change, negative = inhibition [5] | outcome [6] | Potency [7] | outcome [8] | Potency [9] | Potency [10] | Potency [11] | activity change, negative = inhibition [12] | max response [12, 19] [%] | max response [12, 20] [%] | outcome [13] | max response [14] | Potency [15] | outcome [16] | Potency [17] | outcome [18]
1 | c1ccc(N2CCCC3(CCNCC3)C2)cc1 | > 20 µM (inactive) | > 11.4 µM (inactive) | inactive | inactive | -13.8% (inactive) | inactive | > 46 µM (inactive) | inactive | inactive | inactive | 7.94 µM (active) | 4.45% (inactive) | 4.47 | 14.8 | inactive | -4.75% (inactive) | – | – | – | –
2 | c1ccc(N2CC[C@@]3(CCCNC3)C2)cc1 | > 20 µM (inactive) | > 11.4 µM (inactive) | inactive | 39.8 µM (active) | – | – | > 46 µM (inactive) | inactive | inactive | inactive | – | 5.37% (inactive) | 5.01 | 10.7 | inactive | 3.77% (inactive) | 44.7 µM (active) | – | – | –
3 | CCc1nn2c(=O)cc(N3CCN(C)CC3)nc2s1 | – | – | – | – | – | – | – | – | – | – | – | – | – | – | – | – | – | inactive | – | –
4 | O=C(Nc1cccc(F)c1)N1CC2(CCN(C(=O)Oc3ccccc3)CC2)C1 | > 20 µM (inactive) | > 11.4 µM (inactive) | inactive | 12.6 µM (active) | 16.5% (inactive) | inactive | > 46 µM (inactive) | inactive | inactive | 12.6 µM (active) | – | 5.68% (inactive) | -9.16 | -1.47 | – | – | – | – | inactive | inactive
